Screening results: PubChem BioAssay, National Center for Advancing Translational Sciences (NCATS)
This excerpt belongs to a sample that is enriched for hits.
KDM5B inh: KDM5B demethylase inhibition | AID 1347165 | 220,000 compounds, 2.6% hits | Potency, µM (titrated, usually from 57.7 µM), most hits filed as inhibitors | KDM5B demethylase, FDH-coupled NADH fluorescence (FDH is formaldehyde dehydrogenase) | Q9UGL1; active means well fitted inhibition curve with a large enough effect; further: nearly all actives have a fitted effect of over 70% in size
Target sequence (Q9UGL1 whole entry, looked up): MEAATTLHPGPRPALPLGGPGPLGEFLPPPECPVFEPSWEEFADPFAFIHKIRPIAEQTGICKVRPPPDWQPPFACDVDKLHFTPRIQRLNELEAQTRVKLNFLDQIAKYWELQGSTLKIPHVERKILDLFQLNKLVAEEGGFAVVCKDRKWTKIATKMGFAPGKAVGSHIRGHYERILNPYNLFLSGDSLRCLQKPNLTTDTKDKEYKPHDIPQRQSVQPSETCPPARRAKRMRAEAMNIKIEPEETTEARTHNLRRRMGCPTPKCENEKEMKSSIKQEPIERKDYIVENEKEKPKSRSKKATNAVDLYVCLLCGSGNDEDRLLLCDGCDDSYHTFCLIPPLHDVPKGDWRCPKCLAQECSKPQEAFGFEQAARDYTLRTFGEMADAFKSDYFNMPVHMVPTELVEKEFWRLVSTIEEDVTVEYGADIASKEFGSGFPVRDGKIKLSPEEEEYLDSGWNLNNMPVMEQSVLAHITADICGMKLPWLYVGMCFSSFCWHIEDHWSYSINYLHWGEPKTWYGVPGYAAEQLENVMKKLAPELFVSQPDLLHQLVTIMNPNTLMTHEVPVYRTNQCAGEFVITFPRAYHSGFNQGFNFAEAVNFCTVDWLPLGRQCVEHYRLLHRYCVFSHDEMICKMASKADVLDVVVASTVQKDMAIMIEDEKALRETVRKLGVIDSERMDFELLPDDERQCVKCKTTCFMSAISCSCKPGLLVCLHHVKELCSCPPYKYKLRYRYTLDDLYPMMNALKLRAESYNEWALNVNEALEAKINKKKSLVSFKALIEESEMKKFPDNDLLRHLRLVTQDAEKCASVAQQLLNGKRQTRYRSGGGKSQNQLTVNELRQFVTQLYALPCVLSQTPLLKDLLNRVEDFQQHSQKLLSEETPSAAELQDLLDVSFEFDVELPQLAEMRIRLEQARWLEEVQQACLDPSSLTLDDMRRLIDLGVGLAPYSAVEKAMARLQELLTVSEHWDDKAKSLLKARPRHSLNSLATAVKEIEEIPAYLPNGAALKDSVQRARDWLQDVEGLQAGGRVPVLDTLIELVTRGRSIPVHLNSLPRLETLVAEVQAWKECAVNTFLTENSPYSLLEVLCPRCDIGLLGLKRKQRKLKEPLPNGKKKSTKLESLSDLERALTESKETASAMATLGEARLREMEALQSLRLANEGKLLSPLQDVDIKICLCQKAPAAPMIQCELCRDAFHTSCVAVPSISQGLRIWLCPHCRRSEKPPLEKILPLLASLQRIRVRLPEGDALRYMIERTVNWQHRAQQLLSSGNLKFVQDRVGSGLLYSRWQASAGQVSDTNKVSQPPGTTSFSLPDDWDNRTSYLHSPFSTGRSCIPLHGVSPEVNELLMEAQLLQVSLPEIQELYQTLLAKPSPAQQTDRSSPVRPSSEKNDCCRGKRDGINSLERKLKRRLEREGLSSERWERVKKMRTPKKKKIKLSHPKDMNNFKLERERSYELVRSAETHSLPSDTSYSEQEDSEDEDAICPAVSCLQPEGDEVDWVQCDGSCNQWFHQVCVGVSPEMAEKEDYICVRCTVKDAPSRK
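Inhibition is measured as reduced NADH fluorescence generation from FDH coupling to formaldehyde release. Truncated KDM5BΔAP at 200 nM final acts on H3K4me3 peptide (12.5 µM in substrate mix) in pH 7.5 HEPES buffer with Tween-20, 30 min, room temperature.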
Of the large screens only hits and unclear results are named; the others gave an inactive call.

COc1cccc(OC)c1CN1C[C@@H](CO)[C@H](c2nc(C)no2)C1	none
CC(Oc1ccc(C#N)cc1)C(=O)c1cccc(Cl)c1 (centres undefined)	none
COc1ccc(C(=O)OCc2nc(-c3ccc(F)cc3)no2)cc1S(=O)(=O)N1CCCC1	none
COc1ccccc1OCC(=O)NCc1cc(C)nc2ccccc12	none
CCN1C(=O)C(Cc2ccc(OC)c(OC)c2OC)c2ccccc21 (centres undefined)	none
CC1CCCCN1CCNC(=O)CCCc1nc2ccccc2[nH]1 (centres undefined)	none
O=C1c2cc(N3CCOCC3)nc(-c3cccc(O)c3)c2CN1CC(F)(F)F	KDM5B inh 40µM
Cc1ccc(-c2cc3c(=O)n(CCNC(=O)c4ccoc4)ccn3n2)c(C)c1	none
CCCCNc1oc(-c2ccc(S(=O)(=O)N3CCOCC3)cc2)nc1C#N	none
O=C(NCCN1CCN(C(=O)CCc2c[nH]c3ccccc23)CC1)c1ccco1	none
COc1ccc(NC(=O)c2ccc3c(c2)OCCCO3)cn1	none
Cc1cccc(-c2noc(-c3nnn4c3COC(c3ccc(F)cc3)C4)n2)c1 (centres undefined)	none
Cc1cc(C)n2nc(C)c(C(=O)N[C@@H]3COCC[C@@H]3OCC3CC3)c2n1	KDM5B inh 22µM
COC(=O)COCC(=O)N1Cc2[nH]cnc2C[C@H]1c1nc(-c2ccc(F)c(Cl)c2)no1	none
CCN(Cc1noc(CC(C)C)n1)C(=O)c1cnc(-c2ccccn2)[nH]c1=O	KDM5B inh 7.94µM
Cn1ccnc1COc1ccc(CSc2nnnn2C(C)(C)C)cc1	none
COc1ccc(CCNC(=O)Cn2nc(-c3ccc(OC)cc3)ccc2=O)cc1	none
COCCn1ccc2c(C3=CCOCC3)nc(-c3cccc4[nH]ncc34)cc21	KDM5B inh 28.2µM
Cc1c(C(=O)NCC(c2ccccc2)N(C)C)oc2ccc(F)cc12 (centres undefined)	none
CN(C)c1cccc(C(=O)Nc2ncc(-c3cnn(C)c3)c3c2OCC3)c1	none
Cc1ccc(-c2nc(CC(=O)NC3CCCC(C(F)(F)F)C3)cs2)cc1 (centres undefined)	none
COc1ccc(CNc2nc(-c3ccco3)nn2C(=O)CC(C)C)cc1	none
CCn1cnc2c1c(=O)n(CC(=O)Nc1c(C)cc(C)cc1C)c(=O)n2Cc1ccccc1	none
CCC(=O)Nc1ccc(/C(C)=N/O)cc1	none
Cc1nn(-c2ccccc2)nc1C(=O)N[C@H](C)c1onc(-c2ccc(F)cc2)c1C(=O)O	KDM5B inh 32µM
O=C(O)c1ccc(CN2CC(COc3ccccc3)C3(C2)CN(c2ccccc2)C3)cc1 (centres undefined)	none
O=C(NCc1coc(-c2cccs2)n1)c1ccc(F)cc1F	none
c1cncc(-c2ccnc(N3CCCOC(Cn4cccn4)C3)n2)c1 (centres undefined)	KDM5B inh 25.1µM
C[C@@H](NC(=O)c1nc2ccccc2[nH]1)c1onc(-c2ccc(F)cc2)c1C(=O)O	KDM5B inh 35µM
CCN(CC)Cc1cnc2c(C(=O)N(C)Cc3csc(C)n3)cnn2c1	none
Cc1cc(C(=O)NCc2cccnc2)sc1C	none
CC1(C)CN(C(=O)c2ccnc(-n3cnnc3)c2)CC1(C)O (centres undefined)	none
CC1=C(C(=O)Nc2ccccc2)C(c2ccc(C)cc2)n2ncc(C(=O)Nc3ccccc3)c2N1 (centres undefined)	none
COc1ccc(-c2nc(CNC(=O)Nc3ccccc3OC)c(C)o2)cc1	none
Cc1oc(-c2cccs2)nc1CN1CCNC(=O)C1	none
Cc1ccsc1C(=O)N1CCCn2cc(-c3ccccc3)nc21	none
O=C(c1ccncc1)N1CCN(C2CCNCC2)C(=O)C1	none
COC1CCN(C(=O)Cc2c[nH]c3ncc(-c4ccccc4)cc23)CC1	KDM5B inh 40µM
O=C(Nc1ccc(Cl)cc1F)c1ccc(-c2ccccc2)cc1	none
CCc1noc(-c2ccn3c(CNC(=O)C4CCCCC4)nnc3c2)n1	KDM5B inh 28µM
Cc1ccc(CN2CCC(CNc3cc(C4CC(O)C4)ncn3)CC2)o1 (centres undefined)	none
O=C1NCc2ccccc2CC12CCCN2Cc1ccnc2ccccc12 (centres undefined)	KDM5B inh 50.1µM
COc1ccc(OC)c(/C=C/C(=O)c2cc3ccccc3o2)c1	none
CCOc1ccccc1NC(=O)c1cccc(CN2CCCC2=O)c1	none
O=C(CC[C@@H]1CNC(=O)[C@@H]2C[C@H](NCc3ccccc3)CN12)NCc1ccccc1	none
Cc1nc(C2CC2)ncc1C(=O)N1CCC2(CC1)NC(=O)CC2C(=O)O (centres undefined)	none
COc1ccc(-c2nc(N3CCOC[C@H]3C)cc3c2CN(C(C)C)C3=O)cc1	none
COc1ccc(/C=C(\C#N)c2nc3ccc(C)cc3[nH]2)cc1OC	none
CCOCCn1c(=O)c2c(nc(-n3nc(C)c(C)c3C)n2C(C)C)n(C)c1=O	none
COc1cc(F)ccc1-c1cnc2n[nH]c(-c3sccc3C)c2n1	none
CS(=O)(=O)N(CC(=O)Nc1ccc2c(c1)OCO2)c1cccc(Cl)c1Cl	none
Cn1cc([C@@H](NC(=O)C2CCN(Cc3ccco3)CC2)C2CC(O)C2)cn1 (some centres undefined)	none
O=C(c1ccc([N+](=O)[O-])cc1)N1CCCC1	none
CCCNC(=O)CCc1ccnc(N2CCOCC2)c1	KDM5B inh 28.2µM
COc1ccccc1C(=O)N1CCC(N2CCOCC2=O)CC1	none
